# Compounds with a hit are over-represented: about 12% of the library has one in this group of screens.
# Sfp PPTase inh: qHTS Assay for Inhibitors of Bacillus subtilis Sfp phosphopantetheinyl transferase (PPTase); 4'-phosphopantetheinyl transferase ffp (Bacillus subtilis), Q9F4F7; Biochemical Sfp PPTase activity, qHTS; Potency, µM, for the others: largest response in the series, negative = inhibition, usual class: inhibitors; 310,000 tested, 3.5% active;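 further: the enzyme is Sfp with the accession as filed and its product quenches rhodamine fluorescence; 0% = enzyme reaction without inhibitor and -100% = no enzyme wells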
#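 Buffer: 50 mM Hepes-Na pH 7.6, 10 mM MgCl2, 0.01% Nonidet P-40, 0.01% BSA. Enzyme 15 nM, pre-exposed to compound 15 min; substrates then added and fluorescence change tracked over 30 min.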
# JMJD2A Tudor inh: qHTS Assay for Inhibitors of JMJD2A-Tudor Domain | 390,000 tested, 4.4% active | AlphaScreen JMJD2A-Tudor / H3K4me3 peptide binding | Potency, µM (doses to about 114 µM), without a hit: top-dose activity change, negative = inhibition, actives largely listed as inhibitors | Lysine-specific demethylase 4A (Homo sapiens), O75164 | AID 504339, 2011; further: on the % scale 0 is the no-effect control and ±100 the full control effect; nearly all actives have a fitted effect of over 50% in size
# BAZ2B block: qHTS Assay for Inhibitors of BAZ2B. Bromodomain adjacent to zinc finger domain protein 2B (Homo sapiens), Q9UIF8. AlphaScreen BAZ2B-H3K14Ac peptide displacement. Potency, µM (series often up to 114 µM), for the others: top-dose activity change, negative = inhibition, actives largely listed as inhibitors. 360,000 tested, 4.4% active. AID 504333, 2011; further: on the % scale 0 is the no-effect control and ±100 the full control effect; nearly all actives have a fitted effect of over 60% in size
#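 BAZ2B (50 nM) with biotin-H3(5-23)K14Ac peptide (50 nM) in PBS pH 7.4, 0.01% Tween-20, preformed 30 min, then compound 30 min at room temperature; top concentration 110uM. AlphaScreen streptavidin donor/nickel chelate acceptor beads (10 ug/mL final), 20 min dark, signal read.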
# L3MBTL1 inh: qHTS Assay for the Inhibitors of L3MBTL1 | Lethal(3)malignant brain tumor-like protein 1 (Homo sapiens), Q9Y468 | AlphaScreen L3MBTL1–H3K9me1 peptide binding | Potency, µM (top dose mostly 57.1 µM), inactives show at the highest dose activity, negative = inhibition, hits mostly inhibitors | 230,000 tested, 0.66% active | AID 485360, 2010; further: on the % scale 0 is the no-effect control and ±100 the full control effect; nearly all actives have a fitted effect of over 60% in size
#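 Displacement of a biotinylated histone H3(1-15) peptide monomethylated at Lys9 (75 nM) from L3MBTL1 (50 nM) was measured by AlphaScreen after a 30 min room-temperature compound incubation; cefsulodin titration served as intraplate control.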
# HP1b binding inh: HTS for Inhibitors of HP1-beta Chromodomain Interactions with Methylated Histone Tails; Chromobox protein homolog 1 (Homo sapiens), P83916; AlphaScreen HP1-beta / biotin-H3K9me3 peptide binding; Potency, µM (doses to about 114 µM), without a hit: top-dose activity change, negative = inhibition, actives largely listed as inhibitors; 390,000 tested, 0.56% active; AID 540317, 2011; further: nearly all actives have a fitted effect of over 70% in size
#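 AlphaScreen: HP1-beta (50 nM) preformed 30 min with biotin-H3(1-18)K9me3 peptide (50 nM) in PBS pH 7.4, 0.01% Tween-20. Compound added for 30 min at RT, then streptavidin donor/nickel chelate acceptor beads (10 ug/mL) for 30 min.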
# G9a block: qHTS Assay for Inhibitors of Histone Lysine Methyltransferase G9a; G9a H3K9 monomethylation, AlphaScreen, 2 h; Potency, µM (titrated, usually from 102 µM), for inactives: top-dose activity, negative = inhibition, actives largely listed as inhibitors; 350,000 tested, 8.8% active; AID 504332, 2011; further: on the % scale 0 is the no-effect control and ±100 the full control effect; nearly all actives have a fitted effect of over 75% in size
#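 AlphaScreen read-out: biotin-H3K9 peptide (500 nM) methylation by 20 nM enzyme with 20 uM SAM, 2 h at room temperature after 15 min compound preincubation; anti-monomethyl H3K9 antibody plus donor/acceptor beads, 10 min dark.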
# * = called active by the depositor; ? = inconclusive; · = no result shown; [ ] = dose if it differs, or a comment. The call rests on the fitted dose curve; in most records, active means well fitted curve in the direction sought with a large enough effect; inconclusive means small, poorly fitted or top-dose-only effect, or another doubt; inactive means no such curve, though single readings can be large; an effect the other way counts as inactive or inconclusive. Potency means the concentration at half of the fitted maximal effect.
SMILES,Sfp PPTase inh,JMJD2A Tudor inh,BAZ2B block,L3MBTL1 inh,HP1b binding inh,G9a block
CCCN1C(=O)/C(=C/c2ccc(C)s2)SC1=Nc1ccc(OC)cc1,-4%,?,?,-10%,-18%,-49%
O=C(O)c1cc(Br)ccc1NN=C1CCCCC1,22%,-27%,-36%,-6%,-8%,2.8µM*
CCOC(=O)CSc1nnc2n(-c3ccccc3)c(=O)c3c4c(sc3n12)CC(C(C)(C)C)CC4 (configuration not stated),·,-32%,?,·,2%,-37%[59 µM]
Cc1ccc2cc(CN(C(=O)c3ccco3)c3ccccc3)c(=O)[nH]c2c1,28µM*,-11%,3%,2%,17%,?
NC(=O)c1ccc(NC(=O)COC(=O)c2ccc(Cl)nc2)cc1,·,-3%,1%,10%,24%,7.9µM*
CNC(=O)[C@]1(C(F)(F)F)C[C@H](CCC2CCCCC2)CCCO1,-4%,10%,·,·,70%,·
O=S(=O)(c1ccc(Cl)cc1)N1CN(CC2CCCO2)c2nc3ccccc3nc21 (configuration not stated),3%,-32%,-38%,·,34%,40µM*
CC(=O)N(c1ccc2ccccc2c1)C1SC(=O)N(c2cccc(C)c2)C1=O (configuration not stated),·,-19%,·,·,38%,·
Cc1c(Br)c(O)c(Br)c2sc(=O)oc12,2.8µM*,45µM*,?,35µM*,28µM*,3.5µM*
Cc1ccc(NC(=O)N2CCC(CN3CCCCC3)CC2)c(Cl)c1,·,-6%,-2%,·,-1%,0%[59 µM]
COc1ccc(N2CCN(C(=O)C3Cc4ccccc4CN3C(=O)c3ccccc3)CC2)cc1 (configuration not stated),14%,-35%,?,·,-12%,50µM*
C/C(=N\NC(=O)c1ccc(Cl)cc1)c1cccc(NC(=O)c2cccnc2)c1,2%,-11%,1%,2%,50%,-18%
Cc1ccc(N2C(=O)[C@@H]3[C@H](C2=O)C2c4ccccc4C=CN2[C@@H]3C(=O)c2ccco2)cc1 (some centres not stated),-23%,?,?,-8%,?,3.2µM*
NC(=O)C1CCCN1C(=O)C(Cc1cnc[nH]1)NC(=O)C1CCC(=O)N1 (configuration not stated),9%,·,·,·,·,·
CN(Cc1ccco1)c1ccnc(-c2cccc(C#N)c2)n1,?,·,·,·,·,-36%[0.501 µM]
COc1cc(/C=C2/C(=O)NN(c3ccc(Cl)cc3)C2=O)cc(OC)c1O,-2%,50µM*,35µM*,·,?,?
COC(=O)c1ccc(NC(=O)c2c(NCc3cccc(F)c3)sc3c2CCCC3)cc1,·,?,-35%,·,-12%,?
COCCn1c(SCC(=O)OCc2ccccc2)nc2c1c(=O)[nH]c(=O)n2C,19%,-8%,-3%,-5%,1%,32µM*
Cn1c(N)c(C(=O)Nc2ccccc2F)sc1=S,-20%,-33%,-33%,-11%,?,50µM*
COC(=O)C1=C(C)NC(C)=C(C(=O)OC)C1c1ccc(-c2cccc([N+](=O)[O-])c2)o1,-2%,?,-26%,-13%,13%,79µM*
COc1ccc(S(=O)(=O)NCc2ccc3c(c2)cc(C)n3C)cc1,-9%,?,-36%,-5%,-19%,71µM*
Cc1ccc(Nc2nnc(SCC3CCCCO3)s2)cc1 (configuration not stated),-11%,-4%,16%,-2%,40%,40µM*
CCc1ccc(/C=C2\SC(=S)N(CCCC(=O)Nc3ccccc3C(=O)O)C2=O)cc1,-1%,?,?,·,2%,32µM*

# Bioassay records (PubChem)
